# An excerpt weighted towards active compounds, which were near 4.4% of everything screened.
# TIM10 inh – growth inhibitors of isogenic TIM10 control yeast, primary screen, counter-screen for tim10-1 yeast inhibitor project, luminescence, uHTS; S. cerevisiae TIM10 strain growth, BacTiter-Glo luminescence, 24 h; inhibition, % at 10 µM; 330,000 tested, 1.4% active; AID 463195, 2010;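 active means inhibition of 40% or more at the single tested concentration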;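 further: wild-type TIM10 isogenic control strain grown at permissive 25 °C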
# tim10-1 inh – growth inhibitors of tim10-1 mutant yeast, primary screen, luminescence, uHTS | S. cerevisiae tim10-1 ts strain growth, BacTiter-Glo, 24 h | inhibition, % at 20 µM | 330,000 tested, 2.2% active;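 active means inhibition of at least 40%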;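 further: mutant grown at 25 °C; 0% = DMSO wells with yeast and 100% = wells holding no yeast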
# tim23-1 inh – growth inhibitors of tim23-1 mutant yeast, primary screen, luminescence, uHTS. S. cerevisiae tim23-1 growth, BacTiter-Glo luminescence, 24 h. inhibition, % at 20 µM. 330,000 tested, 1.3% active. AID 463212, 2010;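 active means growth inhibition of the mutant yeast at or above 50%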;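 further: temperature-sensitive mutant grown at 25 °C; plate controls were DMSO-treated mutant yeast for no effect and medium wells lacking yeast for full effect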
# SKKanGAS inh – S. pyogenes SKKanGAS growth inhibitors in kanamycin, primary screen, streptokinase expression inhibitor project, SKKanGAS strain, BacTiter-Glo luminescence; 6 h; AID 1662, 2009; inhibition, % at 7.5 µM; 300,000 tested, 1.3% active;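 active means mean replicate score, as percent of positive control median, at least 50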;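 further: strain carries kanamycin resistance gene driven by streptokinase promoter and grows in 40 µg/ml kanamycin; loss of luminescence reflects streptokinase promoter inhibition or plain growth inhibition; 0% = median of DMSO wells and 100% = positive control at its reference dose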
# PfHsp90 yeast 2 – growth inhibition of PfHsp90-expressing yeast, primary screen, antimalarial PfHsp90 inhibitor project, S. cerevisiae, BacTiter-Glo luminescence, single point, set 2; inhibition, % at 9.4 µM; 310,000 tested, 0.32% active; BacTiter-Glo ATP, 48 h; yeast lacking PDR1 and PDR3 efflux regulators;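 active means every replicate shows inhibition above about 80%, whatever the replicate mean, limit read from the data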;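 further: 0% = DMSO neutral controls and 100% = 20 µM radicicol positive controls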
# tim23-1 confirm – tim23-1 mutant yeast growth inhibitors, confirmation, luminescence, single concentration; shares compounds with tim23-1 inh; S. cerevisiae tim23-1 growth, BacTiter-Glo luminescence, 24 h; inhibition, % at 20 µM; 4,400 tested, 83% active;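 active means inhibition above about 39% in either of two replicate wells at 20 µM, limit read from the data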;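 further: temperature-sensitive tim23-1 mutant grown at 25 °C; 0% = DMSO wells with yeast and 100% = medium wells without yeast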
# An asterisk follows results filed as active; . = not tested or not shown.
SMILES,TIM10 inh,tim10-1 inh,tim23-1 inh,SKKanGAS inh,PfHsp90 yeast 2,tim23-1 confirm
Cc1ccc(O)c(N=Nc2ccccc2)n1,4,23,54*,-6,-28,54*
O=C(Nc1ccc(S(=O)(=O)Nc2cnc3ccccc3n2)cc1)c1ccc(Cl)cc1Cl,3,6,-3,15,.,.
O=C(O)c1cccc(N/N=C(\N=Nc2ccccc2)c2ccccc2)c1,3,34,53*,21,0,46*
O=c1c(Cc2ccc(Cl)cc2)c(O)ccn1Cc1ccncc1,-14,-2,-13,1,6,.
COc1ccc(CNC(=S)Nc2ccc(OC)cc2)cc1,5,8,5,-3,-7,.
CCCCC(=O)NC(c1ccc(N(C)C)cc1)c1ccc2cccnc2c1O (stereo unspecified),-54,-7,54*,5,70,53*
COC(CNC(=O)C1CCN(S(=O)(=O)c2cccc3nsnc23)CC1)OC,19,18,6,4,-2,.
Cc1ccc2nc(-c3ccc(NC(=S)NC4CC(C)(C)NC(C)(C)C4)cc3)sc2c1,29,25,70*,58*,21,67*
COc1ccc(C2CC(=O)Oc3cc(C)c(Cl)c(C)c32)cc1 (stereo unspecified),8,30,51*,.,-43,37
O=C1N2CCCc3cccc(c32)C12Nc1ccccc1S2 (stereo unspecified),.,.,.,4,.,.
Cn1c(SCc2ccc(C#N)cc2)nnc1-c1ccncc1,-12,-14,-10,-4,13,.
O=C1c2ccccc2N[C@@H]2C=CC[C@@H]2N1O,9,6,30,.,5,.
Cc1cc(C)n(-c2nc(Nc3ccccc3)nc(-n3nc(C)cc3C)n2)n1,-4,8,-13,40,-22,.
COC(=O)c1ccccc1S(=O)(=O)N1CCC(C(=O)OC(C)C(=O)N(C)Cc2ccccc2)CC1 (stereo unspecified),.,.,.,.,9,.
CCOc1ccc2nc(SC3CC(=O)N(c4ccccc4)C3=O)sc2c1 (stereo unspecified),12,11,10,6,-2,.
COc1ccc(C2CC(=O)Oc3cc(OC)ccc32)cc1 (stereo unspecified),14,21,50*,.,-9,23
O=[N+]([O-])c1nn(-c2ccc3c(c2)OCCO3)n(O)c1=Nc1ccccc1,5,36,53*,2,-91,23
Fc1ccc(-c2n[nH]c(=S)n2Cc2ccccc2)cc1,36,16,56*,-2,-16,29
CCn1c(SCC(=O)Nc2ccc(F)cc2)nnc1C1CC1,-12,-11,6,-1,10,.
CCCCCC(=O)c1c(C)[nH]c(C(=O)OCC)c1C,7,9,28,-15,-4,.
O=C(NC(c1ccccc1)c1cc(Cl)c2cccnc2c1O)c1cccnc1 (stereo unspecified),-17,36,70*,94*,.,80*
O=C(Nc1cc(-c2nc3ncccc3o2)ccc1Cl)c1cccs1,2,-3,32,-7,6,.
O=C1NC(c2ccccc2Cl)=N/C1=C/c1ccco1,31,16,53*,5,12,22
Cc1cc(NS(=O)(=O)c2ccc(NC(=O)NC3CCCCC3)cc2)no1,-11,11,-3,-2,.,.
COc1ccc(-c2ccnc3c(Br)c(C)nn23)cc1,13,32,50*,.,-7,53*
CC(C)(C)[C@H]1C=C(C(=O)N2CCOCC2)O[C@@H](OCc2ccc(CO)cc2)C1,3,7,93*,0,-44,27
O=C(Nc1ccc2c(c1)oc1ccccc12)c1ccc(Br)o1,28,-12,52*,-7,-11,38
Cc1c(C(=O)OCC(=O)N2CCC(C)CC2)oc2ccccc12,35,21,54*,2,.,58*
Cc1ccc(/C=C2/NC(=O)N(Cc3ccccc3)C2=O)o1,2,25,68*,6,7,58*
Cc1ccc(SCc2[nH]nc3c2C(C(C)C)C(C#N)=C(N)O3)cc1 (stereo unspecified),0,37,13,-4,-7,.
